Screens (PubChem BioAssay)
This is a sample that favours compounds with a hit; in the whole collection about 2.1% have one here.
aSyn yeast inh = rescues yeast growth from alpha-synuclein toxicity | 370,000 tested, 0.14% active | Potency, µM (highest dose often 46.1 µM), inactives show top-dose growth rescue (activation), actives largely listed as activators | Yeast expressing alpha-synuclein, growth rescue, BacTiter-Glo, 24 h | AID 652106; also: % of control where 0% means no effect; nearly all actives have a fitted effect of over 65% in size
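Rescue of yeast growth: cells expressing toxic alpha-synuclein, induced in galactose at OD600 0.02, incubated with compound 24 h at 30 C. ATP luminescence quantified growth; inhibitors of toxicity appear as activators.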
TDP-43 yeast inh = rescues yeast growth from TDP-43 toxicity. TDP-43 expressing yeast growth rescue, BacTiter-Glo, 24 h. Potency, µM (series often up to 46.1 µM), without a hit: top-dose growth rescue (activation), hits mostly activators. 410,000 tested, 1.8% active. AID 652104; also: % of control where 0% means no effect; nearly all actives have a fitted effect of over 50% in size
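Cell-based yeast growth screen: TDP-43 expression induced in galactose, inoculum OD600=0.02 after raffinose pregrowth to mid-log. Read-out BacTiter-Glo luminescence at 24 hr, 30 deg C; inhibition of toxicity seen as signal increase.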
Mito fusion act = blocks mitochondrial division or promotes mitochondrial fusion. 320,000 tested, 0.23% active. Potency, µM (top dose mostly 46.1 µM), for the others: at the top dose growth rescue (activation), hits mostly activators. S. cerevisiae fusion-defective mutant growth rescue, CellTiterGlo 48 h. AID 485298; also: % of control where 0% means no effect; nearly all actives have a fitted effect of over 45% in size
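Yeast fusion mutant, YPEG (non-fermentable carbon), compound, 48 h at 37C non-permissive; CellTiterGlo added, 10 min RT, luminescence read. Rescued growth = division inhibition.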
Abeta yeast res = A-beta toxicity reversal in yeast. yeast expressing A-beta42, growth rescue, OD600, 48 h; response scale: 0% DMSO, 100% iron-clioquinol control. Potency, µM (top dose mostly 46.1 µM), usual class: activators. AID 1347071. 410,000 tested, 0.063% active; also: nearly all actives have a fitted effect of over 55% in size
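Growth rescue measured by 600 nm absorbance after 48 h yeast culture at 30 C with compound. Values normalized between DMSO and an equimolar ferric chloride plus clioquinol control.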
GRP78 ERSR act = ER stress response induction in glioma. U87-MG GRP78 promoter luciferase reporter, 16 h. Potency, µM, for the others: top-dose activation, actives largely listed as activators. 420,000 tested, 0.02% active; also: series mostly up to about 76 µM; % of control where 0% means no effect; nearly all actives have a fitted effect of over 35% in size
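Stably transfected U87-MG glioma cells carrying a GRP78-based luciferase sensor; 16 h compound incubation. Luminescence end-point read 10 min after Bright-Glo addition at room temperature.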
A-T KAP1 phos = candidate therapy for ataxia-telangiectasia; Potency, µM (highest dose often 57.5 µM), without a hit: at the highest dose activation, hits mostly activators; 320,000 tested, 0.19% active; AID 485349; F2112 A-T fibroblasts, KAP-1 phosphorylation AlphaLISA; neocarzinostatin DNA damage 30 min before lysis; also: % of control where 0% means no effect; nearly all actives have a fitted effect of over 45% in size
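hTERT-immortalized A-T patient fibroblasts (F2112), 500 cells/well in OPTI-MEM, 1% FBS, got compounds for 60 min, then NCS for 30 min at 37C. Lysates were then assayed for phospho-KAP-1 by AlphaLISA (anti-pKAP1 donor, anti-KAP1 acceptor beads), 6 hr at 25C.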
Starred values were filed as active, the others as inactive; i = inactive; ? = inconclusive; / = no result shown. Calls follow the shape of the dose curve; as a rule, active = well fitted curve in the direction sought with a large enough effect; inconclusive = small, poorly fitted or top-dose-only effect, or another doubt; inactive = no such curve, though single readings can be large; an effect the other way counts as inactive or inconclusive. Potency is read from the fitted curve at half-maximal effect.

SMILES | aSyn yeast inh | TDP-43 yeast inh | Mito fusion act | Abeta yeast res | GRP78 ERSR act | A-T KAP1 phos
CCOC(=O)c1ccc2nc(NC(=O)C(C)C)sc2c1 | -6% | 10µM* | 15% | ? | -4% | -8%
CCS(=O)(=O)N1CCN(c2ccc([N+](=O)[O-])c(NC(C)c3ccccc3)c2)CC1 (stereo unspecified) | -2% | -15% | -14% | i | -1% | -5%
O=C(Oc1cccc(-n2cnnn2)c1)C1CCCCC1 | / | 11µM* | -3% | i | 1% | 1%
CCCS(=O)(=O)NCc1c(C)ncc2c1CCN(C(=O)c1cccc(-c3ccccc3F)c1)C2 | / | / | / | / | -2% | /
N=C1SCC(=O)N1c1ncc(Cc2ccc(F)cc2)s1 | 10% | 10µM* | 5% | ? | 3% | 6%
Cc1nnsc1C(=O)NCC1Cc2cccc(-c3ncccn3)c2O1 (stereo unspecified) | / | / | / | / | -3% | /
Cc1cc(Cl)ccc1C(=O)C1CCCN(C(=O)c2ccc3ncccc3c2)C1 (stereo unspecified) | 10% | 0% | 7% | i | -7% | -1%
O=C(CCSCc1ccccc1F)N1CCN(c2ccc(F)cc2)CC1 | / | 11µM* | / | i | 0% | /
Cc1ccc(N2C(=O)[C@@H]3CSC(c4ccc(F)cc4)N3C2=O)cc1 (stereo partly specified) | / | ? | / | i | -2% | /
CCn1cc(Br)c(C(=O)Nc2ccc(Cl)cc2Cl)n1 | 2% | 4.5µM* | 19% | i | 6% | -3%
COc1ccc2c(CC(=O)Nc3nc(C)cs3)coc2c1 | -17% | 13µM* | -1% | i | 6% | 4%
C=CCn1c(SCC(=O)N2CCc3ccccc3C2)nc2sc(C)c(C)c2c1=O | -3% | -30% | 13µM* | i | -6% | -1%
CCOc1ccc(NS(=O)(=O)c2ccc(C(=O)N(C)C)s2)cc1 | / | -5% | / | i | -1% | /
CCOC(=O)N1CCN(S(=O)(=O)c2ccc(C(=O)Nc3nnc(C)o3)cc2)CC1 | -1% | -3% | -3% | i | -2% | -8%
OC(c1ccc(F)c(F)c1)c1nc(-c2ccc(Cl)cc2)cs1 (stereo unspecified) | ? | ? | / | i | -2% | /
O=C(Nc1ccccc1)Nc1cccc2cccnc12 | -9% | 7.1µM* | 18% | i | -12% | 0%
CCc1cc(C(=O)NNC(=S)Nc2cccc(C)c2)cs1 | -4% | ? | 27% | i | 9% | 2%
CC1(c2nnc(-c3ccc(F)cc3)o2)CC(c2c(Cl)cccc2Cl)=NO1 (stereo unspecified) | -11% | 35µM* | ? | i | -3% | -10%
CSc1nnc(CCNC(=O)c2ccccc2C(F)(F)F)n1-c1ccc(F)cc1 | / | / | / | / | -3% | /
CSc1ncccc1C(=O)NCC1Cc2cc(F)cc(-c3cncnc3)c2O1 (stereo unspecified) | / | / | / | / | -4% | /
CCCN(CC(=O)Nc1ccccc1OC)C(=O)c1cc2ccccc2o1 | 2% | 19% | -8% | i | -2% | 3%
CC(=O)Nc1ccc(Nc2ncnc3c2c(-c2ccccc2)cn3-c2ccccc2)cc1 | / | ? | / | i | -2% | /
CSc1nnc(NC(=O)Cc2coc3cc(C)ccc23)s1 | / | 23% | / | i | -5% | /
O=C(CSc1nc(=O)n2ccccc2n1)N1CCC(Cc2ccccc2)CC1 | 4% | 20µM* | 1% | i | -2% | 9%
COC1=C(Nc2ccccc2)C(=O)c2ccccc2C1=O | 0% | 13µM* | 3% | i | -1% | -33%
CC(C)(C)c1cc(NCc2ccccn2)n2ncc(-c3ccc(Cl)cc3)c2n1 | 12% | 22µM* | 15% | i | -1% | 2%
CC(=O)N1CCc2cc(Br)cc(S(=O)(=O)N3CCC(C)CC3)c21 | / | 20% | / | i | -1% | /
COc1ccc(-n2c(SCC(=O)O)nc3sc4c(c3c2=O)CCC4)cc1 | -10% | -15% | 6% | i | -4% | -4%
